The values that follow come from paper PMC10954555.

Experiment [1] concerns the target Large ribosomal subunit protein uL5 (UniProt P62913). In words: cross-linking mass spectrometry; other.
The next experiment has as its target Actin, cytoplasmic 2 (UniProt P63261). As to the kind of experiment: other; cross-linking mass spectrometry; other.
In experiment [2] the target is Bromodomain-containing protein 3 (UniProt Q15059). As to the kind of experiment: other; cross-linking mass spectrometry; other.
Bromodomain-containing protein 3, sequence (Q15059 whole entry): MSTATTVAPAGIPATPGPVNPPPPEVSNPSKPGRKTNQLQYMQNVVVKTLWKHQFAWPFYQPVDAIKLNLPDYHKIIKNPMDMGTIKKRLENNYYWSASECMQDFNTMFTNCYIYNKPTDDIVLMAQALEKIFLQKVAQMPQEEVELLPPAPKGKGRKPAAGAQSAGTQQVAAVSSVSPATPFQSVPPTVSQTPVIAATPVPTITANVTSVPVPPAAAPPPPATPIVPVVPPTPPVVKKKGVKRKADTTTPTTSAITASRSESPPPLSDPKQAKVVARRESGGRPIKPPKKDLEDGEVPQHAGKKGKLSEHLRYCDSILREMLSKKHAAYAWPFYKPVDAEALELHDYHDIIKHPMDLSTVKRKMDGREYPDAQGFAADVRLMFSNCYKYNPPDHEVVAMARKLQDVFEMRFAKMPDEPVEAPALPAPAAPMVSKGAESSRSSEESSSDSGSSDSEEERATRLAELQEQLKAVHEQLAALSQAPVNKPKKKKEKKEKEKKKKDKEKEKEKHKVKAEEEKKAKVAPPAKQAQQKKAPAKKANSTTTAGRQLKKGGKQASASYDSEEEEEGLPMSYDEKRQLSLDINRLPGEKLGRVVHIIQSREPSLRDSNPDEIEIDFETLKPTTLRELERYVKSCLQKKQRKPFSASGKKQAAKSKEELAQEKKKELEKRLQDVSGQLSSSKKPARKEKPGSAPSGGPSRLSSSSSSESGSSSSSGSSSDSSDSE
Experiment [3] addresses DNA-directed RNA polymerase II subunit RPB3 (UniProt P19387). In words: other; cross-linking mass spectrometry; other.
Experiment [4] addresses DNA-directed RNA polymerase II subunit RPB1 (UniProt P24928). In words: other; affinity purification or IP with mass spectrometry; other.
Experiment [5] has as its target High mobility group nucleosome-binding domain-containing protein 3 (UniProt Q15651). In words: other; cross-linking mass spectrometry; other.
Experiment [6] deals with Large ribosomal subunit protein eL34 (UniProt P49207). In words: other; cross-linking mass spectrometry; other.
The target in experiment [7] is Large ribosomal subunit protein eL8 (UniProt P62424). As to the kind of experiment: other; cross-linking mass spectrometry; other.
Experiment [8] has as its target Large ribosomal subunit protein uL2 (UniProt P62917). As to the kind of experiment: other; cross-linking mass spectrometry; other.
Experiment [9] addresses Large ribosomal subunit protein eL6 (UniProt Q02878). As to the kind of experiment: other; cross-linking mass spectrometry; other.
The target in experiment [10] is RNA polymerase II-associated factor 1 homolog (UniProt Q8N7H5). As to the kind of experiment: other; cross-linking mass spectrometry; other.
Another experiment concerns the target RNA-binding protein 8A (UniProt Q9Y5S9). In words: other; cross-linking mass spectrometry; other.
For experiment [11], the target named is Replication factor C subunit 5 (UniProt P40937). As to the kind of experiment: other; cross-linking mass spectrometry; other.
Replication factor C subunit 5, sequence (P40937 whole entry): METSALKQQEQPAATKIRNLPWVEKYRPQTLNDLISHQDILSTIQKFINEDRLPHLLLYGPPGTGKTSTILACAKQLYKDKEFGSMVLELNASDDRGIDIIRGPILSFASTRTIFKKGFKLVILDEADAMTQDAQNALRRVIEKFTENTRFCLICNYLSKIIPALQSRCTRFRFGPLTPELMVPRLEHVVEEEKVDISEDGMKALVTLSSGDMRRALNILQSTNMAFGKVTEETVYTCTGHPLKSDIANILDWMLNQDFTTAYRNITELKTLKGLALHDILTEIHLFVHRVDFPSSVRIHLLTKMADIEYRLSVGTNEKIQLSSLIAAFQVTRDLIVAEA
Experiment [12] has as its target Retinoblastoma-binding protein 5 (UniProt Q15291). In words: other; cross-linking mass spectrometry; other.
Experiment [13] has as its target Small ribosomal subunit protein eS6 (UniProt P62753). As to the kind of experiment: other; cross-linking mass spectrometry; other.
The target in experiment [14] is Small ribosomal subunit protein uS14 (UniProt P62273). As to the kind of experiment: other; cross-linking mass spectrometry; other.
Experiment [15] concerns the target Small ribosomal subunit protein uS7 (UniProt P46782). In words: other; cross-linking mass spectrometry; other.
Experiment [16] addresses Ubiquitin-ribosomal protein eS31 fusion protein (UniProt P62979). As to the kind of experiment: other; cross-linking mass spectrometry; other.
The target of experiment [17] is DNA-directed RNA polymerase II subunit RPB9 (UniProt P36954). In words: other; affinity purification or IP with mass spectrometry; other.
Experiment [18] concerns the target DNA-directed RNA polymerase II subunit RPB2 (UniProt P30876). In words: other; affinity purification or IP with mass spectrometry; cross-linking mass spectrometry; other.
Experiment [19] addresses Actin, alpha skeletal muscle (UniProt P68133). In words: cross-link between two proteins; cross-linking mass spectrometry; other.

Replication factor C subunit 4, P35249, sequence (P35249 whole entry): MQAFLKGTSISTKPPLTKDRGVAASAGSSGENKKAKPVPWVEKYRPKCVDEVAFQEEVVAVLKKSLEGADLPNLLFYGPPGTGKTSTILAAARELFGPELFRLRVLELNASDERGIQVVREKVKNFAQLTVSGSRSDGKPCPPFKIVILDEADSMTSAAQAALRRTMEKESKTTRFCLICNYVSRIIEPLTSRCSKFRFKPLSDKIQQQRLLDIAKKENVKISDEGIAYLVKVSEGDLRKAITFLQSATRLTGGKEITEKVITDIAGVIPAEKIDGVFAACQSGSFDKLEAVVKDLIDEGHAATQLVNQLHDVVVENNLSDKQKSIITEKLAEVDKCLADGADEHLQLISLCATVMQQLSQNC
Retinoblastoma-binding protein 5, sequence (Q15291 whole entry): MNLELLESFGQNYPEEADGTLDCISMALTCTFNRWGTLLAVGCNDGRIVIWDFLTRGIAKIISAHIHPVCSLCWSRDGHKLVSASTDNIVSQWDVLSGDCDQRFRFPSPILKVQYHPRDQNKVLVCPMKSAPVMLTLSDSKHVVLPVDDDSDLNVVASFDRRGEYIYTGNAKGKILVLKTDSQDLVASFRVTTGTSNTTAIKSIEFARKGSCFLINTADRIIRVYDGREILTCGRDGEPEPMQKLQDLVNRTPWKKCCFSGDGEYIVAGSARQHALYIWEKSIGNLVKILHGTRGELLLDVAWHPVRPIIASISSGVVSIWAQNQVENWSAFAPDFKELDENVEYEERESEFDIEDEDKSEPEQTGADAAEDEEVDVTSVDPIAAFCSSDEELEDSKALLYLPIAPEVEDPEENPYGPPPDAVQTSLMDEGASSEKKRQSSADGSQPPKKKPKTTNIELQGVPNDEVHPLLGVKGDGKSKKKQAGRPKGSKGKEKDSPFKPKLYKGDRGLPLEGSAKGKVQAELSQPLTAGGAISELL

As to “Large ribosomal subunit protein uL1, P62906”, in experiment [1], the “listed as a hit” value is given as “yes”.
For the substance Actin, cytoplasmic 1, P60709, in the experiment with Actin, cytoplasmic 2, the “listed as a hit” value is recorded as “yes”.
On to “Bromodomain-containing protein 4, O60885”, for which the “listed as a hit” value in experiment [2] is reported as “yes”.
Consider “DNA-directed RNA polymerase II subunit RPB4, O15514”, for which the “listed as a hit” value in experiment [3] and in experiment [4] was “yes” throughout.
Turning to “Non-histone chromosomal protein HMG-17, P05204”, in experiment [5], the “listed as a hit” value is reported as “yes”.
As to “Large ribosomal subunit protein uL4, P36578”, the “listed as a hit” value in [6], in experiment [7] and in experiment [8] was “yes” in each case.
Take “Large ribosomal subunit protein eL32, P62910”: in [9], the “listed as a hit” value was “yes”.
For “RNA polymerase-associated protein CTR9 homolog, Q6PD62”, the “listed as a hit” value in experiment [10] is reported as “yes”.
Still for that read-out and setting: the result for Parafibromin, Q6P1J9 reads “yes”.
As to “Eukaryotic initiation factor 4A-III, P38919”, in the experiment with RNA-binding protein 8A, the “listed as a hit” value is given as “yes”.
Regarding Replication factor C subunit 4, P35249, the “listed as a hit” value in [11] is on record as “yes”.
On to “Histone-lysine N-methyltransferase 2A, Q03164”, for which the “listed as a hit” value in experiment [12] was “yes”.
As for “Small ribosomal subunit protein uS17, P62280”, in experiment [13], the “listed as a hit” value is given as “yes”.
In the case of “Small ribosomal subunit protein uS10, P60866”, the “listed as a hit” value in [14] was “yes”.
Take “Small ribosomal subunit protein eS19, P39019”: the “listed as a hit” value in experiment [15] was “yes”.
For “Small ribosomal subunit protein uS7, P46782”, in experiment [16], the “listed as a hit” value is listed as “yes”.
With “Small ribosomal subunit protein eS1, P61247”, the “listed as a hit” value in [16] was “yes”.
Turning to “DNA-directed RNA polymerase II subunit RPB1, P24928”, the “listed as a hit” value in [17] and in experiment [18] was “yes” each time.
On to Actin, cytoplasmic 2, P63261, for which the “listed as a hit” value in experiment [19] was “yes”.
